The target in the first assay is PUM1 PUF domain R5-RGK (Homo sapiens, UniProt Q14671 828-1176, C1007R;R1008G;Q1011K). Briefly: yeast three-hybrid, YBZ-1, SC-Leu-His + 0.5 mM 3-AT, 4 days. Conditions: tags: N-Gal4 AD-HA kept; label: inside an RPR1-promoter hybrid RNA with tandem MS2 sites; ssRNA. The essentials: (§1)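 Pumilio-1 PUF domain libraries, randomized at the three base-contacting residues of each repeat, were co-expressed with matching RNA elements from a centromeric plasmid in strain YBZ-1, which carries a LexA–MS2 coat fusion and a HIS3 reporter. Transformants grew for four days on SC-Leu (input) or on SC-Leu-His + 0.5 mM 3-AT (selection), and the repeat regions were PCR-amplified and Illumina-sequenced. The interaction score is the log change in variant frequency from input to selection. That logarithm is base 2, with a pseudocount of 1 where a variant was absent.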
Chain of PUM1 PUF domain R5-RGK (Q14671 828-1176 C1007R/R1008G/Q1011K): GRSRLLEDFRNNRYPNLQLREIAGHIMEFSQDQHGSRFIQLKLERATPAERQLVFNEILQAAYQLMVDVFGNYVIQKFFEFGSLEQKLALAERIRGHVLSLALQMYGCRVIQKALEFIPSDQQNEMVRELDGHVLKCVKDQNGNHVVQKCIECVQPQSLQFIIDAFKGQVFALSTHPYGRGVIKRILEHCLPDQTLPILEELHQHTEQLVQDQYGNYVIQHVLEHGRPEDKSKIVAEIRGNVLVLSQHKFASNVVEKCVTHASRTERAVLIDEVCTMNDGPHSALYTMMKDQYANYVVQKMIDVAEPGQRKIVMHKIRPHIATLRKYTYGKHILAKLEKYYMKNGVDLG
Chain of PUM1 PUF domain R4-DHS (Q14671 828-1176 N971D/Q975S): as the sequence (Q14671 828-1176 C1007R/R1008G/Q1011K) above, with N144D, Q148S, R180C, G181R, K184Q counted along it
For “GGCUAGAACUAGUGGAUCCCCCGGCGCCCGGCGGCUCGAGCCCGGGUAAGUGUCAAUAGUCUGCAUGCCGCCGGGCGCCAUGCCUGCAGGUCGACUCUAGAAAACAUG”, the binding signal is 2.71 log2 enrichment (interaction score).

Regarding “GGCUAGAACUAGUGGAUCCCCCGGCGCCCGGCGGCUCGAGCCCGGGUAAGUGUUAAUAGUCUGCAUGCCGCCGGGCGCCAUGCCUGCAGGUCGACUCUAGAAAACAUG”, the binding signal is 3.44 log2 enrichment (interaction score). Same read-out and setting: the value for “GGCUAGAACUAGUGGAUCCCCCGGCGCCCGGCGGCUCGAGCCCGGGUAAGUGUGAAUAGUCUGCAUGCCGCCGGGCGCCAUGCCUGCAGGUCGACUCUAGAAAACAUG” was 1.16 log2 enrichment (interaction score).

A further assay has as its target PUM1 PUF domain R4-DHS (Homo sapiens, UniProt Q14671 828-1176, N971D;Q975S). Described as above. Conditions: tags: N-Gal4 AD-HA kept; label: inside an RPR1-promoter hybrid RNA with tandem MS2 sites; ssRNA. An outline of the steps:
as §1
For the sequence “GGCUAGAACUAGUGGAUCCCCCGGCGCCCGGCGGCUCGAGCCCGGGUAAGUGUACAUAGUCUGCAUGCCGCCGGGCGCCAUGCCUGCAGGUCGACUCUAGAAAACAUG”, the binding signal is 3.02 log2 enrichment (interaction score). On the same count and under the same terms, the value for “GGCUAGAACUAGUGGAUCCCCCGGCGCCCGGCGGCUCGAGCCCGGGUAAGUGUAAAUAGUCUGCAUGCCGCCGGGCGCCAUGCCUGCAGGUCGACUCUAGAAAACAUG” was 4.49 log2 enrichment (interaction score).

Consider “GGCUAGAACUAGUGGAUCCCCCGGCGCCCGGCGGCUCGAGCCCGGGUAAGUGUAUAUAGUCUGCAUGCCGCCGGGCGCCAUGCCUGCAGGUCGACUCUAGAAAACAUG”, for which the binding signal is 5.89 log2 enrichment (interaction score).
